Screens (PubChem)
LASV entry inh – qHTS for Inhibitors of binding or entry into cells for Lassa Virus; Lassa virus pseudotype entry inhibition, cell reporter; Potency, µM (highest dose often 37.9 µM), inactives show top-dose activity change, negative = inhibition, hits mostly inhibitors; hit rate 1.2% among 300,000; AID 540256, 2011; calls by dose curve; tested in HEK293 cells; further: potency means the concentration at half of the fitted maximal effect; on the % scale 0 is the no-effect control and ±100 the full control effect; nearly all actives have a fitted effect of over 50% in size
HCMV antiviral – qHTS Assay for inhibitors of the human cytomegalovirus (HCMV) | HFF cells, HCMV-luciferase reporter, 72 h; stronger effect = lower value | activity change, negative = inhibition, % at 57.5 µM | hit rate 4.5% among 410,000; in the data active means activity change below about -60%; inconclusive means no clear call, values can overlap the other calls; inactive means above about -39%; further: on the % scale 0 is the no-effect control and ±100 the full control effect
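After 16 h attachment at 37C, HFF cells received test compound and HCMV-luciferase (1 PFU/cell); reporter luminescence read 72 h later, data normalized against buffer-only and known inhibitor Salinomycin.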
Marburg entry inh – qHTS for inhibitors of binding or entry into cells for Marburg Virus. Marburg virus pseudotyped entry inhibition, cell reporter. Potency, µM (top dose mostly 37.8 µM), without a hit: top-dose activity change, negative = inhibition, usual class: inhibitors. hit rate 1.8% among 300,000. AID 540276, 2011; calls by dose curve; tested in HEK293 cells; further: potency means the concentration at half of the fitted maximal effect; on the % scale 0 is the no-effect control and ±100 the full control effect
HCV inh – qHTS Assay for Inhibitors of Hepatitis C Virus (HCV). Potency, µM (doses to about 41.8 µM), for the others: at the top dose activity change, negative = inhibition, most hits filed as inhibitors. hit rate 3.4% among 340,000. AID 651820, 2012. Huh7.5.1 HCVcc-Cre infection, luciferase reporter, 44 h; further: potency means the concentration at half of the fitted maximal effect; on the % scale 0 is the no-effect control and ±100 the full control effect
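Infectious HCV cell culture screen: compound-treated cells (1,000/well, pre-plated 4 h) are infected with HCVcc-Cre at roughly 0.5 moi and grown 44 h. Infection is quantified by luciferase signal after 15 min substrate incubation at room temperature.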
Vaccinia mCherry – qHTS for Stage-Specific Inhibitors of Vaccinia Orthopoxvirus: mCherry Reporter Primary qHTS | Vaccinia virus mCherry reporter infection, fluorescence | Potency, µM (highest dose often 36.5 µM), without a hit: at the highest dose activity change, negative = inhibition, actives largely listed as inhibitors | hit rate 0.63% among 310,000 | AID 720579, 2013; calls by dose curve; tested in A549 cells; further: potency means the concentration at half of the fitted maximal effect; on the % scale 0 is the no-effect control and ±100 the full control effect; nearly all actives have a fitted effect of over 35% in size
VACV Venus inh – qHTS for Stage-Specific Inhibitors of Vaccinia Orthopoxvirus: Venus Reporter Primary qHTS; Vaccinia virus Venus reporter expression, fluorescence; Potency, µM (highest dose often 36.5 µM), without a hit: at the highest dose activity change, negative = inhibition, hits mostly inhibitors; hit rate 0.46% among 330,000; AID 720580, 2013; calls by dose curve; tested in A549 cells; further: potency means the concentration at half of the fitted maximal effect; on the % scale 0 is the no-effect control and ±100 the full control effect; nearly all actives have a fitted effect of over 30% in size
HCV confirm – qHTS Assay for Inhibitors of Hepatitis C Virus (HCV): Confirmation Assay for Cherry-picked Compounds; hit rate 78% among 640; shares compounds with HCV inh; Potency, µM (titrated, usually from 41.8 µM), for the others: top-dose activity, negative = inhibition, hits mostly inhibitors; HCVcc-Cre infectious virus cell assay, luciferase, inhibition; further: potency means the concentration at half of the fitted maximal effect; nearly all actives have a fitted effect of over 80% in size
HCV host tox – qHTS Assay for Inhibitors of Hepatitis C Virus (HCV): Cytotoxicity Counterscreen for Cherry-picked Compounds. shares compounds with HCV inh. AID 720576, 2013. Potency, µM (doses to about 41.8 µM), for inactives: at the highest dose activity change, negative = cytotoxicity, hits mostly inhibitors. HCV host cell line cytotoxicity counterscreen. hit rate 22% among 640;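 further: potency means the concentration at half of the fitted maximal effect; 44 h compound exposure; on the % scale 0 is the no-effect control and ±100 the full control effect; nearly all actives have a fitted effect of over 55% in size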
An asterisk follows results filed as active; i = inactive; ? = inconclusive; · = no result shown; [ ] = dose if it differs, or a comment. The list is not random: actives were taken first. Their share in the collection is about 7.8%. Unless noted, the call rests on the fitted dose curve; in most records, active means well fitted curve in the direction sought with a large enough effect; inconclusive means small, poorly fitted or top-dose-only effect, or another doubt; inactive means no such curve, though single readings can be large; an effect the other way counts as inactive or inconclusive.

SMILES | LASV entry inh | HCMV antiviral | Marburg entry inh | HCV inh | Vaccinia mCherry | VACV Venus inh | HCV confirm | HCV host tox
CCCCn1c(SCn2nnc3ccccc3c2=O)nc2cc(S(N)(=O)=O)ccc21 | -4% | -36 | 1% | ? | -16% | -23% | 0.0011µM* | -3%
CCCc1nn2c(=O)cc(COC(=O)c3cccc(NC(=O)COc4ccccc4C)c3)nc2s1 | ? | 20 | · | · | -8%[7.34 µM] | -8%[7.34 µM] | · | ·
CCc1ccc2c(c1)NC(=O)C2(C)Cc1ccccc1Cl (stereo not drawn) | · | -9 | · | · | i | -14% | · | ·
CCOC(=O)c1sc2ncn(CC(=O)Nc3ccc(F)cc3F)c(=O)c2c1C | 6%[46.1 µM] | 11 | 19%[46.1 µM] | · | -3% | -9% | · | ·
Cc1cc(C)c[n+](-c2nc3ccccc3nc2[N-]S(=O)(=O)c2ccc(Cl)cc2)c1 | -6% | -32 | -2% | 14% | -2% | -13% | · | ·
COc1ccc2[nH]c3c(N4CCN(Cc5ccc6c(c5)OCO6)CC4)ncnc3c2c1 | ? | -26 | ? | ? | · | ? | · | ·
O=C(CN(Cc1ccccc1)C1=NCCS1)c1ccc(Cl)cc1 | 13% | -16 | ? | 6.3µM* | · | · | 8.9µM* | -7%
CCN(CC)c1ccc(NC(=O)COc2ccccc2C#N)cc1S(=O)(=O)Nc1ccc(OC)cc1 | ? | 14 | ? | ? | i | -14% | · | ·
CCCCOc1cccc(-c2cc(C(=O)NNC(=S)NCC)c3ccccc3n2)c1 | 30%[14.3 µM] | -7 | -9% | · | -22% | -12% | · | ·
COC(=O)c1cccc(N2C(=O)C[C@](Sc3ccc(OC)cc3)(C(=O)N3CCN(c4ncccn4)CC3)[C@H]2c2ccc(OC)cc2)c1 | · | -25 | · | · | · | · | · | ·
CCCCCOC(=O)CSc1nc2c(c(=O)[nH]c(=O)n2C)n1Cc1ccc(Cl)cc1 | -3% | 9 | 35% | 2.8µM* | -13% | 17% | 5.6µM* | 20%
Cn1nnnc1Sc1ncnc2scc(-c3ccc(C#N)cc3)c12 | · | -94* | · | · | · | · | 25µM* | 25µM*
CNc1nc(N2CCc3ccccc32)ncc1F | ? | 95 | 25% | 3.2µM* | -10% | -7% | 20µM* | ?
CCCn1c(SCC(=O)c2ccc3c(c2)OCCO3)n[nH]c1=O | 1% | -19 | 1%[46.1 µM] | -12% | 6% | 7% | · | ·
CCOC(=O)C1(C)C=C(Nc2ccc(C(N)=O)cc2)C(=O)N1c1ccccc1 (stereo not drawn) | 10%[46.1 µM] | 60 | 2%[46.1 µM] | · | -11% | 2% | · | ·
Cc1onc(-c2ccccc2)c1C(=O)N/N=C/c1ccc([N+](=O)[O-])s1 | ? | -28 | ? | ? | ? | ? | · | ·
COc1ccc(N=c2nc(-c3ccc(C)cc3)n(-c3ccccc3)s2)cc1 | · | · | · | · | -29% | ? | · | ·
COc1ccccc1CNC(=O)Cc1csc(NC(=O)Nc2ccccc2OC)n1 | ? | -4 | ? | ? | -10% | -23% | 18µM* | 51%
Cc1cc(C)cc(NC(=O)c2nnn(Cc3cc(C)ccc3C)c2N)c1 | · | · | · | ? | -19% | -17% | 11µM* | 23%
CCC(=O)N1CCc2cc(Br)cc(S(=O)(=O)N3CCCC(C(=O)NCc4ccc(C)cc4)C3)c21 (stereo not drawn) | -35%[46.1 µM] | -6 | -1%[46.1 µM] | · | i | -4% | · | ·
COc1ccc(/C=C/C(=O)Nc2cccc(S(=O)(=O)NC3=NCCCCC3)c2)cc1OC | · | -16 | · | 6.3µM* | · | · | 20µM* | ?
COc1ccc2nc(C)c3cc(C)oc3c2c1 | 0% | 7 | 2% | 8.9µM* | -13% | -7% | 22µM* | 32%
Cc1cc(Br)c(S(=O)(=O)NCc2ccncc2)cc1C | ? | -82* | ? | 3.2µM* | ? | -21% | 2µM* | 6.3µM*
O=C(NC1(C(F)(F)F)Oc2ccccc2O1)N1CCC2(CC1)OCCO2 | -25%[14.3 µM] | 41 | ? | ? | ? | -21% | ? | ?
CCOc1cc(-c2noc(-c3ccncc3)n2)cc(Br)c1OC | -29% | 28 | -29% | ? | · | · | ? | 25%
SMILES | LASV entry inh | HCMV antiviral | Marburg entry inh | HCV inh | Vaccinia mCherry | VACV Venus inh | HCV confirm | HCV host tox
FCCCOc1ccc(-c2nccc(-c3ccc(F)cc3)n2)cc1 | 4% | 1 | 0%[46.1 µM] | ? | · | -17% | ? | 15%
N=c1scc(-c2ccccc2)n1/N=C/c1ccco1 | -19% | 8 | ? | ? | -2% | -12% | 25µM* | -30%
CCC1(C2CCN(C(=O)c3cc(C)cc(C)c3)CC2)NC(=O)N(CCc2scnc2C)C1=O (stereo not drawn) | · | · | · | · | -22% | -7% | · | ·
CCNC(=O)CSc1nc2ccccc2c(=O)n1-c1cccc(OC)c1 | 9% | 57 | 26%[46.1 µM] | -23% | -11% | -15% | · | ·
Cc1ccn2cc(-c3ccc(C)c(NS(=O)(=O)c4ccc(Cl)cc4)c3)nc2c1 | ? | 39 | -11%[46.1 µM] | · | -26% | -14% | · | ·
O=C(C[n+]1ccccc1)c1ccc(-c2ccccc2)cc1 | 22% | 2 | -29%[46.1 µM] | 5% | -8% | -12% | · | ·
COc1ccc(Nc2cc3[nH]c(-c4cccc(C(F)(F)F)c4)cc3cn2)cc1 | · | -26 | · | · | · | · | · | ·
CN(C)c1ccc(C=C2SC(=S)N(Cc3ccco3)C2=O)cc1 | · | -30 | · | · | -10% | 356% | · | ·
Cn1cc(Br)cc1-c1ncc(Cc2c[nH]c(N)[n+]2C)o1 | · | -20 | · | · | · | · | · | ·
Cc1ccc(Cc2cnc(NC(=O)c3cccs3)s2)cc1 | ? | 75 | ? | ? | ? | ? | · | ·
CCC1=Nc2cc(C(=O)NCCN(CC)CC)ccc2Sc2ccccc21 | ? | ? | ? | · | -12% | -11% | · | ·
O=S1(=O)CCOC[C@H](CC2CCCCC2)N1Cc1ccc(Cl)cc1 | · | -20 | · | 18% | -4% | -18% | · | ·
Cn1c(Oc2ccc(Cl)cc2)nc2c1c(=O)n(Cc1ccc(F)cc1)c(=O)n2C | 1%[46.1 µM] | -9 | 1%[46.1 µM] | · | 9% | 15% | · | ·
Cc1cccc(OCC(=O)Nc2ccc3nc(Nc4cccc(C(F)(F)F)c4)cc(C)c3c2)c1 | -1%[46.1 µM] | -35 | · | · | -21% | -28% | · | ·
C#CCN1C=CC(=O)[C@@H](OC(=O)Nc2ccc(Cl)cc2)[C@H]1c1ccccc1Br | · | 25 | · | 8.9µM* | -6% | -6% | ? | 1%
